# The full list was thinned out, with the strongest signals kept by preference.
# B1: StdA (Salmonella typhimurium), Q8Z3Z0 (protein)
# chain: MAAAGMMYGASVFAADTTPTAGPFGSGKILFTGTITNSPCDIAPGDDAITVPFGQISYRKLNTANATTDSKPFTIHLQNCAFDPNETTIAGSAGKMSKVTVSFSGTADTSGKAYVSTGSAQHVGVQLLKGDNTSLITPNTPMPDGDAQQLQAGNNELNFFARLIALTDAATPGDVNASVTYTLKYL
# How the values were obtained:
# Assay in all cases: glycan array binding signal (z-score within array); higher = stronger binding
# Details in all cases: glycan notation: IUPAC condensed, linker removed
# [1] = target: Fuc(a1-2)Gal(b1-3)GlcNAc
# Outline: (§1)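 Columns mapping to the same glycan were averaged after glycan names were converted to IUPAC-condensed notation. The data come from 3228 arrays in the Consortium for Functional Glycomics database, limited to those with an available protein sequence. Binding is reported as a within-array Z-score averaged across arrays of one protein sequence and across linkers.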
# [2] = target: Fuc(a1-2)Gal(b1-3)GlcNAc(b1-2)Man(a1-3)[Fuc(a1-2)Gal(b1-3)GlcNAc(b1-2)Man(a1-6)]Man(b1-4)GlcNAc(b1-4)GlcNAc
# Outline: as §1
# [3] = target: Fuc(a1-2)Gal(b1-4)Glc6S
# Outline: as §1
# [4] = target: Fuc(a1-2)Gal(b1-4)GlcNAc(b1-3)Gal(b1-4)GlcNAc(b1-3)Gal(b1-4)GlcNAc
# Outline: as §1
# [5] = target: Fuc(a1-2)Gal(b1-4)[Fuc(a1-3)]GlcNAc(b1-2)Man(a1-3)[Fuc(a1-2)Gal(b1-4)[Fuc(a1-3)]GlcNAc(b1-2)Man(a1-6)]Man(b1-4)GlcNAc(b1-4)GlcNAc
# Outline: as §1
# [6] = target: Fuc(a1-2)[Gal(a1-3)]Gal(b1-4)GlcNAc(b1-2)Man(a1-3)[Fuc(a1-2)[Gal(a1-3)]Gal(b1-4)GlcNAc(b1-2)Man(a1-6)]Man(b1-4)GlcNAc(b1-4)GlcNAc
# Outline: as §1
# [7] = target: Fuc(a1-3)[Gal3S(b1-4)]Glc6S
# Outline: as §1
# [8] = target: Fuc(a1-3)[Gal3S(b1-4)]GlcNAc
# Outline: as §1
# [9] = target: Fuc(a1-3)[Neu5Ac(a2-3)]Gal(b1-4)GlcNAc(b1-3)GalNAc
# Outline: as §1
# [10] = target: Gal(a1-3)Gal(b1-4)Glc
# Outline: as §1
# [11] = target: Gal(a1-3)Gal(b1-4)[Fuc(a1-3)]GlcNAc(b1-2)Man(a1-3)[Gal(a1-3)Gal(b1-4)[Fuc(a1-3)]GlcNAc(b1-2)Man(a1-6)]Man(b1-4)GlcNAc(b1-4)GlcNAc
# Outline: as §1
# [12] = target: Gal(b1-3)[Fuc(a1-4)]GlcNAc(b1-2)Man(a1-3)[Gal(b1-3)[Fuc(a1-4)]GlcNAc(b1-2)Man(a1-6)]Man(b1-4)GlcNAc(b1-4)GlcNAc
# Outline: as §1
# [13] = target: Gal3S6S(b1-4)GlcNAc6S
# Outline: as §1
# [14] = target: Gal6S(b1-4)GlcNAc6S
# Outline: as §1
# [15] = target: GalNAc(b1-3)Gal(a1-4)Gal(b1-4)GlcNAc(b1-3)Gal(b1-4)Glc
# Outline: as §1
# [16] = target: GalNAc(b1-4)GlcNAc(b1-2)Man(a1-3)[GalNAc(b1-4)GlcNAc(b1-2)Man(a1-6)]Man(b1-4)GlcNAc(b1-4)GlcNAc
# Outline: as §1
# [17] = target: GlcNAc(b1-3)[GlcNAc(b1-6)]GalNAc
# Outline: as §1
# [18] = target: GlcNAc(b1-6)Gal(b1-4)GlcNAc
# Outline: as §1
# [19] = target: GlcNAc3Prop(b1-4)GlcNAc
# Outline: as §1
# [20] = target: GlcNAc6S(b1-3)Gal(b1-4)GlcNAc
# Outline: as §1
# [21] = target: Man(a1-2)Man(a1-2)Man(a1-6)[Man(a1-3)]Man
# Outline: as §1
# [22] = target: Man(a1-2)Man(a1-3)[Man(a1-2)Man(a1-6)]Man
# Outline: as §1
# [23] = target: Man(a1-3)[Man(a1-6)]Man(a1-6)[Man(a1-2)Man(a1-3)]Man(b1-4)GlcNAc(b1-4)GlcNAc
# Outline: as §1
# [24] = target: Man(a1-3)[Man(a1-6)]Man(a1-6)[Man(a1-3)]Man(b1-4)GlcNAc(b1-4)GlcNAc
# Outline: as §1
# [25] = target: Neu5Ac(a2-3)Gal(b1-4)Glc
# Outline: as §1
# [26] = target: Neu5Ac(a2-3)Gal(b1-4)GlcNAc6S
# Outline: as §1
# [27] = target: Neu5Ac(a2-3)Gal(b1-4)[Fuc(a1-3)]GlcNAc
# Outline: as §1
# [28] = target: Neu5Ac(a2-3)Gal6S(b1-4)GlcNAc
# Outline: as §1
# [29] = target: Neu5Ac(a2-3)Gal6S(b1-4)[Fuc(a1-3)]GlcNAc
# Outline: as §1
# [30] = target: Neu5Ac(a2-3)[GalNAc(b1-4)]Gal(b1-4)GlcNAc
# Outline: as §1
# [31] = target: Neu5Ac(a2-6)Gal(b1-4)GlcNAc(b1-3)Gal(b1-3)GlcNAc
# Outline: as §1
# [32] = target: Neu5Ac(a2-6)Gal(b1-4)GlcNAc(b1-3)Gal(b1-4)GlcNAc
# Outline: as §1
# [33] = target: Neu5Ac(a2-6)Gal(b1-4)GlcNAc(b1-3)Gal(b1-4)[Fuc(a1-3)]GlcNAc(b1-3)Gal(b1-4)[Fuc(a1-3)]GlcNAc
# Outline: as §1
binder,measurement,setting,value
B1,glycan array binding signal (z-score),[1],-0.15
same,glycan array binding signal (z-score),[2],10.3
same,glycan array binding signal (z-score),[3],0.205
same,glycan array binding signal (z-score),[4],0.168
same,glycan array binding signal (z-score),[5],2.3
same,glycan array binding signal (z-score),[6],-0.604
same,glycan array binding signal (z-score),[7],6.5
same,glycan array binding signal (z-score),[8],0.034
same,glycan array binding signal (z-score),[9],4.78
same,glycan array binding signal (z-score),[10],0.257
same,glycan array binding signal (z-score),[11],4.97
same,glycan array binding signal (z-score),[12],5.67
same,glycan array binding signal (z-score),[13],-0.494
same,glycan array binding signal (z-score),[14],-0.164
same,glycan array binding signal (z-score),[15],0.837
same,glycan array binding signal (z-score),[16],3.5
same,glycan array binding signal (z-score),[17],0.036
same,glycan array binding signal (z-score),[18],0.557
same,glycan array binding signal (z-score),[19],-0.424
same,glycan array binding signal (z-score),[20],1.03
same,glycan array binding signal (z-score),[21],-0.088
same,glycan array binding signal (z-score),[22],-0.749
same,glycan array binding signal (z-score),[23],-0.109
same,glycan array binding signal (z-score),[24],-0.131
same,glycan array binding signal (z-score),[25],-0.372
same,glycan array binding signal (z-score),[26],-0.404
same,glycan array binding signal (z-score),[27],-0.614
same,glycan array binding signal (z-score),[28],-0.214
same,glycan array binding signal (z-score),[29],-0.437
same,glycan array binding signal (z-score),[30],-0.022
same,glycan array binding signal (z-score),[31],-0.819
same,glycan array binding signal (z-score),[32],-0.14
same,glycan array binding signal (z-score),[33],0.009
